TDP-43 rescue: TDP-43 toxicity inhibition in yeast | yeast TDP-43 toxicity rescue, BacTiter-Glo growth, 24 h | Potency, µM (top dose mostly 46.1 µM), usual class: activators | 0.45% of 45,000 active; active = well fitted activation curve with a large enough effect; also: 0% is about no effect; nearly all actives have a fitted effect of over 55% in size
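TDP-43-expressing yeast, pregrown in raffinose, seeded at OD600 0.02 in galactose medium with compound for 24 hr at 30 deg C. Growth read by BacTiter-Glo luminescence, so rescue of toxicity appears as activation.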
* = called active by the depositor; i = inactive. The sample as a whole holds a higher share of hits than the screen did. Potency is read from the fitted curve at half-maximal effect.

SMILES | TDP-43 rescue
COc1cccc(C(C)(O)c2nc(-c3cncnc3)cs2)c1 (centres undefined) | i
O=C(CNC(=O)c1ccco1)OCC(=O)c1ccc(Br)cc1 | i
COc1ccc(Br)cc1C(=O)NC(=S)Nc1ccc2[nH]c(=O)[nH]c2c1 | i
Fc1ccc(-n2c(-c3ccco3)nc3nc4ccccc4nc32)cc1 | i
CC(C)Cc1nnc(NC(=O)c2cc3c(s2)CCC3)s1 | i
CCc1nc2ccc(C(=O)NCC3CCCCC3)cn2c1N(C)Cc1nccs1 | i
Cc1cc(C(=O)N/N=C/c2sc(N3CCOCC3)nc2-c2ccccc2)c(C)o1 | i
Fc1ccc(-c2csc3ncnc(Cl)c23)cc1 | 14.1µM*
CCc1ccc(NC(=O)C(C)OC(=O)CC(NC(C)=O)c2ccccc2)cc1 (centres undefined) | i
O=C(Nc1ccc2c(c1)CCC2)c1cccc(F)c1 | 15.8µM*
COC(=O)c1ccc(N2C(=O)CC(N3CCOCC3)C2=O)cc1 (centres undefined) | 15.8µM*
O=C(O)c1cccc(-n2cnc3cccnc32)c1 | i
COc1ccc(C)cc1NC(=O)c1sc2nc(C)nc(N3CCOCC3)c2c1C | i
COc1ccc(C(=O)c2cc([N+](=O)[O-])ccc2N2CCCC2)cc1 | i
COc1cc(NC(=O)c2cc(C3CC3)nc3c2c(C)nn3-c2ccc(C)cc2)cc(OC)c1 | i
Cc1cccc(S(=O)(=O)NC(=O)C2(C)CCN2C(=O)Cc2cc(F)ccc2F)c1 (centres undefined) | i
CC(=O)c1ccc2c(c1)OCCOCCOc1ccccc1OCCOCCO2 | 15.8µM*
O=C(CSCc1ccc(Cl)cc1)Nc1ccccc1O | i
Cc1c(C(=S)Nc2ccccc2)cnn1-c1ccc([N+](=O)[O-])cc1 | i
COc1cc(/C=C/C(=O)c2ccc3c(c2)OCCO3)cc(Br)c1OCC(=O)N(C)C | 15.8µM*
CSc1nc2sc3c(c2c(=O)n1-c1ccc(C)cc1)CCCC3 | i
OCCCNc1ncnc2c1ncn2[C@H]1CN(Cc2ccc3c(c2)OCO3)C[C@@H](CO)O1 | i
CCOC(=O)c1ccc(N2C(=O)CC(N3CCN(Cc4ccccc4)CC3)C2=O)cc1 (centres undefined) | i
COC(=O)c1cc(OC)c(OC)cc1NC(=O)c1ccc(Br)o1 | i
Cc1cc(/C=C(\C#N)C(=O)N2CCCCC2)cc(C)c1O | i
SMILES | TDP-43 rescue
COc1ccc(NC(=O)Cn2c(CCC(=O)O)ccc2-c2ccccc2)cc1Cl | i
CCOc1ccc(N2C(=O)S/C(=C\c3cc(OC)c(OC)c(OC)c3)C2=O)cc1 | i
C=CCn1c(COc2cccc(C)c2)nnc1SCC(=O)c1c[nH]c2c(CC)cccc12 | i
O=C(/C=C/c1cccc([N+](=O)[O-])c1)NCCc1ccc(F)cc1 | i
CCC(=O)N1CCC1(C)C(=O)Nc1ncc(C)s1 (centres undefined) | i
Cc1ccccc1OCC1Cc2c(nc(N)c(C#N)c2N)O1 (centres undefined) | i
CC(O)(c1ccccc1)c1nc(-c2cccc(C(=O)O)c2)cs1 (centres undefined) | i
CC1(C)O[C@H]2[C@@H](O1)[C@@H](C(=O)Nc1ccc(F)c(F)c1)O[C@@H]1OC(C)(C)O[C@@H]12 | i
Cc1cc(S(=O)(=O)N2CCCC2)ccc1OCC(=O)N1CCCCC1 | i
Cc1nc(N2CCN(C)CC2)c2c(C)c(C(=O)Nc3ccc(F)cc3)sc2n1 | i
CC(=O)Nc1cc(-c2cccc(C(=O)NCCN(C)C)c2)cn2c(-c3ccc(C(C)=O)cc3)cnc12 | i
CC1CCN(C2CC(=O)N(c3ccccc3)C2=O)CC1 (centres undefined) | i
CCOC(=O)C1CCCN(C(=O)c2ccc3c(c2)N(Cc2ccccc2)C(=O)c2ccccc2S3(=O)=O)C1 (centres undefined) | i
CC1(C(=O)NS(=O)(=O)Cc2cccc(Cl)c2)CCN1C(=O)CC1CCCC1 (centres undefined) | i
CC(O)(c1cccnc1)c1nc(-c2ccc3c(c2)OCO3)cs1 (centres undefined) | i
Clc1cccc(COn2c(-c3ccc(Cl)cc3Cl)nc3ncccc32)c1 | 25.1µM*
O=C(c1cccc([N+](=O)[O-])c1)c1ccc2c(c1)OCCOCCOCCO2 | i
Cc1ccc(N=c2c([N+](=O)[O-])nn(-c3ccc4c(c3)OCCO4)n2O)cc1F | i
Cc1cccc(C)c1OCCOC(=O)c1n[nH]c2ccccc12 | 14.1µM*
CN(C)c1ccc(-c2ccnc3c2CC(C)(C(=O)Nc2ccc(Cl)c(C(F)(F)F)c2)O3)cc1 (centres undefined) | i
COc1ccc(C(C)(O)c2nc(-c3csc4ccccc34)cs2)cc1 (centres undefined) | 17.8µM*
COc1cc(NC(=O)CN2C(=O)COc3ccccc32)cc(OC)c1 | i
CN1CCN(c2ccc([N+](=O)[O-])cc2C(=O)c2ccccc2)CC1 | i
O=S(=O)(NCCC(c1ccc(F)cc1)c1ccco1)c1ccccc1 (centres undefined) | 17.8µM*
O=C(Nc1nnc(SCc2ccccc2)s1)c1cc2c(s1)CCCC2 | i
SMILES | TDP-43 rescue
CSc1ccccc1C(=O)Nc1ccc2c(c1)CCC2 | i
CC(=O)Nc1ccc(NC(=O)C2Cc3c(-c4cccc(C(C)=O)c4)ccnc3O2)cc1 (centres undefined) | i
Cc1ccc2c(c1)/C(=C/c1ccccc1)C(=O)N2 | 22.4µM*
CCCCN(CCCC)CC(O)COc1ccc(Br)cc1 (centres undefined) | i
N#C/C(=C\c1ccccc1)C(=O)N1CCN(c2ccccc2F)CC1 | i
COc1cc(NC(=O)c2ccc(-c3c(C)noc3C)c3ccoc23)cc(OC)c1OC | i
CN(C)c1ccc2c3c(ccc(N(C)C)c13)COC2 | i
CNc1ccc(-c2cccc(CO)c2)cn1 | i
Cc1onc(-c2ccccc2)c1C(=O)NC(=S)NNC(=O)c1ccco1 | i
O=C(Nc1ccc(F)cc1)C(Cc1ccccc1)n1cccc1 (centres undefined) | 12.6µM*
Cc1cccc(NC(=S)NCCCN2CCOCC2)c1 | i
Cc1nn(-c2ccccc2)c(N)c1Sc1ccc([N+](=O)[O-])cc1 | 14.1µM*
O=C(O)Cc1coc2ccc3ccccc3c12 | 12.6µM*
O=C(c1ccco1)c1cn(CC(=O)N2CCCc3ccccc32)c2ccccc12 | 17.8µM*
Cc1ccc(-c2cc3nc(NCCc4ccncc4)n(C)c(=O)c3s2)cc1 | i
CCCNC(=O)C1(C)CCCN(Cc2cccs2)C1 (centres undefined) | i
Cc1ccc(-c2csc3ncnc(NS(=O)(=O)c4ccc(Cl)cc4)c23)cc1 | i
COc1ccc(S(=O)(=O)Nc2cc(C(=O)NCCCN3CCOCC3)ccc2N2CCOCC2)cc1 | i
COc1ccc(NCC(=O)n2c(C)c(C)c3ccccc32)cc1OC | i
O=C(NCc1ccccc1)c1cc(C2CCCCN2C(=O)c2cccs2)on1 (centres undefined) | i
N#CCCn1cc(C(=O)Nc2ccc([N+](=O)[O-])cc2)c(-c2cc3ccccc3o2)n1 | i
Cn1c(SCC(=O)NC(=O)NCc2ccccc2)nnc1C(F)(F)F | i
O=C(O)CCn1c(-c2ccccn2)nc2ccccc21 | i
CC(=O)Nc1nc(-c2ccc([N+](=O)[O-])cc2)cs1 | i
O=C(CSc1ccc([N+](=O)[O-])cn1)Nc1cc(C(F)(F)F)ccc1N1CCOCC1 | 12.6µM*
Cc1ccc(N2CC(C(=O)N3CCC(C(=O)NC(C)(C)C)CC3)CC2=O)cc1 (centres undefined) | i
CC(C)c1cccc(-c2csc(C(C)(O)c3ccccc3)n2)c1 (centres undefined) | i
O=[N+]([O-])c1ccc(-c2nc(-c3cccs3)c(-c3cccs3)[nH]2)cc1 | 3.16µM*
CC(C)Oc1ccc(Br)cc1C(=O)N/N=C/c1c[nH]c2ccccc12 | i

Screening results from PubChem.
